# Source: PubChem
# The list is not random: actives were taken first. Their share in the collection is about 4.6%.
# Tau fluor counter = counter-screen for tau fibril formation inhibitors. tau K18 P301L Alexa594 fluorescence, heparin fibrillization. actives 0.93% (n = 280,000). Potency, µM (highest dose often 57.7 µM), inactives show top-dose activity change, negative = decrease; also: potency is read from the fitted curve at half-maximal effect; nearly all actives have a fitted effect of over 55% in size
#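 Human K18 P301L tau (15 uM unlabeled plus 0.24 uM Alexa 594-labeled, final) in 100 mM sodium acetate pH 7 was mixed with compound and 20 uM heparin and incubated 6 hr at 37 C.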
# TR SRC2 fluor cs = alters Texas Red total fluorescence, flagging assay interference; TRb/SRC2 Texas Red total fluorescence interference; Potency, µM (highest dose often 106 µM), inactives show at the top dose fluorescence change, negative = quenching; actives 0.29% (n = 280,000); AID 1479; active = well fitted curve in either direction with a large enough effect; inconclusive = small, poorly fitted or top-dose-only effect; also: potency is read from the fitted curve at half-maximal effect
#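 Human TRb ligand-binding domain at 0.6 uM with 20 nM Texas Red SRC2 peptide in Tris buffer containing 1 uM T3 and 5% DMSO, incubated with compound 5 h at ambient temperature. Total fluorescence (555/632 nm) calculated as parallel + 2 × perpendicular.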
# Tau fibril ThT = inhibitors of human tau fibril formation, thioflavin T binding | actives 2.1% (n = 270,000) | Potency, µM (series often up to 57.4 µM), for the others: at the top dose activity, negative = inhibition, most hits filed as inhibitors | recombinant tau K18 P301L, heparin-induced fibrillization, ThT fluorescence; also: potency is read from the fitted curve at half-maximal effect; nearly all actives have a fitted effect of over 55% in size
# Target sequence (P10636 561-689 P618L limits assumed): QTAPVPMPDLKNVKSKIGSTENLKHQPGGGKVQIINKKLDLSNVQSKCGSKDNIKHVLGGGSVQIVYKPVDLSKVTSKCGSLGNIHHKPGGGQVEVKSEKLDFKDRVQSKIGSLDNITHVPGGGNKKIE
#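 Using a mix of unlabeled (15 uM) and Alexa 594-labeled (0.24 uM) tau K18 P301L, heparin-triggered fibrillization over 6 hr at 37 C was scored by ThT fluorescence.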
# PNC assembly inh = blocks assembly of the perinucleolar compartment; PC3M PTB-GFP, PNC prevalence imaging, 16 h; stronger effect = lower value; activity change (PNC), negative = inhibition, % at 10 µM; actives 3.1% (n = 140,000);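 active = readout at or below -70, meaning at least 70% loss of cells showing the perinucleolar compartment, a nuclear body marking cancer cells; inconclusive = readout between -30 and a set limit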;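 also: plate controls were DMSO wells for no effect and camptothecin positive control wells for full effect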
#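 PC3M cells stably expressing PTB-GFP, 750–1000 cells/well, treated 16 h at 37 °C with compound (23 nl of library stock), in duplicate. After paraformaldehyde fixation and Hoechst stain, imaged at 20x; PNC prevalence scored by image analysis.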
# Tau FP inhib = blocks human tau fibril formation measured by polarization. P10636. K18 P301L tau heparin fibrillization, Alexa594 FP, 6 h. Potency, µM (top dose mostly 57.7 µM), for inactives: at the highest dose activity, negative = inhibition, actives largely listed as inhibitors. actives 0.39% (n = 280,000). AID 1468; also: potency is read from the fitted curve at half-maximal effect; nearly all actives have a fitted effect of over 55% in size
#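 Quantitative HTS format: compounds meet 15 uM recombinant K18 P301L tau and Alexa 594-tau tracer in 100 mM sodium acetate pH 7; 20 uM heparin triggers fibrillization at 37 C over 6 hr; FP gives the signal.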
# TRb SRC2 PPI = disrupts binding of human TR beta to SRC2; actives 0.065% (n = 280,000); TRbeta-SRC2 peptide binding, fluorescence polarization; receptor liganded with 1 µM T3; P10828; Potency, µM (top dose mostly 106 µM), for the others: at the top dose activity change, negative = inhibition, hits mostly inhibitors; AID 1469;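 also: potency is read from the fitted curve at half-maximal effect; plate controls were bound peptide for no effect and peptide without receptor for full effect; nearly all actives have a fitted effect of over 50% in size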
# Target sequence (P10828 whole entry, looked up): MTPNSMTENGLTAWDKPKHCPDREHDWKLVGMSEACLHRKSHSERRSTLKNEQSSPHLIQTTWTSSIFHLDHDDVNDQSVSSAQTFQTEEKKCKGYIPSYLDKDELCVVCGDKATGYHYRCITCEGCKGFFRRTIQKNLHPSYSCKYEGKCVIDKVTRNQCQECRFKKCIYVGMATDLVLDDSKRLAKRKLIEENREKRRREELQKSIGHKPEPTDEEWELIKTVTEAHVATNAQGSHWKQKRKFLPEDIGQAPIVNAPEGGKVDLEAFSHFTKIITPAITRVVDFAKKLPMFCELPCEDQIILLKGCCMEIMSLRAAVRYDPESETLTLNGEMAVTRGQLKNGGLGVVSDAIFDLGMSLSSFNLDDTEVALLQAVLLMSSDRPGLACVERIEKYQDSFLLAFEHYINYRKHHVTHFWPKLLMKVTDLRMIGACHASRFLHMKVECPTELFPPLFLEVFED
#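 Quantitative HTS by FP: 0.6 uM TRb LBD, 20 nM labeled SRC2 20-mer, 1 uM T3, 5% DMSO; 5 hr ambient incubation; % activity per concentration and potencies from concentration series.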
# An asterisk follows results filed as active; ? = inconclusive; nt = not tested or not shown; [ ] = remark or other dose. Unless noted, calls follow the shape of the dose curve; as a rule, active = well fitted curve in the direction sought with a large enough effect; inconclusive = small, poorly fitted or top-dose-only effect, or another doubt; inactive = no such curve, though single readings can be large; an effect the other way counts as inactive or inconclusive. Unless noted, % is scaled to controls: 0 for no effect and ±100 for the full control effect.
SMILES,Tau fluor counter,TR SRC2 fluor cs,Tau fibril ThT,PNC assembly inh,Tau FP inhib,TRb SRC2 PPI
C/C(N)=C(/C#N)C(=O)COC(=O)c1cc(-c2ccc(Br)cc2)nc2ccccc12,-8.0%,22.4µM*[quencher],-7.1%,-26.8,4.4%,-10.9%[53 µM]
Cc1nc2ccccc2c(=O)n1NC(=O)c1c(O)c2c(n(CC(C)C)c1=O)CCCC2,-16.0%,-1.2%,?,-94.5*,-0.7%,11.0%
COc1ccc(-n2sc3c(c2=S)-c2cc(OC)ccc2NC3(C)C)cc1,7.94µM*[quencher],-6.1%,?,-16.4,?,-5.4%
COc1ccc(NC(=S)N(CCc2c(C)[nH]c3ccc(C)cc23)Cc2ccco2)cc1,14.1µM*[quencher],-0.1%,?,-14.0,?,2.5%
Cc1nn(-c2ccccc2)c(Cl)c1/C=C1\SC(=S)N(C)C1=O,-29.9%,-0.8%,?,63.7,?,0.6%
CC(=O)Nc1ccc(-c2csc(Nc3ccccn3)n2)cc1,?,-3.0%,nt,nt,15.0%,3.7%
COc1ccc2nc3sc(C(=O)NCc4cccs4)c(N)c3cc2c1,?,-16.2%,15.8µM*,36.2,-1.3%,-1.5%
COc1ccc(-c2noc(CCC(=O)NCCN3CCN(c4ccccc4F)CC3)n2)cc1,-16.0%,0.6%,-19.4%,-19.5,9.5%,1.1%
CC(C)c1c(O)nc(SCCN(C)C)[nH]c1=O,7.4%,-1.3%,-2.3%,-86.9*,2.4%,-2.5%
CC1CCCN(c2ccc([N+](=O)[O-])cc2C(=O)c2ccccc2)C1 (stereo not given),?,-0.2%,?,-99.6*,4.7%,-5.6%
Cc1ccc(-c2noc(CN(C(=O)c3cccs3)C(C)C)n2)cc1,-9.4%,-8.5%,-10.8%,?,4.3%,3.3%
O=[N+]([O-])c1cc(Cl)ccc1NCCNS(=O)(=O)c1ccccc1,?,-4.4%,12.6µM*,-0.5,4.4%,-1.7%
COC(=O)c1c(Cl)c2n3ccccc3c(C)c(-c3ccccc3)c-2c1C(=O)OC,?,9.4%,7.94µM*,4.9,?,-8.6%
O=C(Nc1ccc2c(c1)OCO2)C(c1ccc(Cl)cc1)N1CCN(C(=O)c2ccco2)CC1 (stereo not given),-2.1%,-2.8%,-7.1%,8.7,6.8%,-10.4%
Cc1ccc(N(CC(=O)Nc2ccc(F)cc2F)S(=O)(=O)c2cccs2)cc1,?,-1.9%,2.4%,nt,-14.7%,5.7%
Cc1nn(-c2nc3ccccc3s2)c(C)c1Oc1ccccc1O,-29.0%,-5.1%,?,-100.0*,?,-6.9%
COC(=O)c1ccc(NS(=O)(=O)c2ccc3c(c2)n(C)c(=O)c(=O)n3C)cc1,-0.9%,-1.0%,-4.7%,nt,-2.4%,-3.5%
Cc1ccc(CC(=O)N2CCN(C(=O)c3ccco3)CC2)cc1,-0.7%,-0.8%,-2.1%,nt,0.7%,2.1%
CN(C)c1ccc(/C=N\NC(=O)c2cccc3cc[nH]c23)cc1,?,-5.8%,10µM*,nt,0.0%,6.3%
CCCN1CCN(C(=O)Nc2cccc(C(F)(F)F)c2)CC1,-12.5%,-0.7%,-6.5%,nt,-7.3%,4.6%
Cc1nc2ccccn2c1C(=O)NC1CCCC1,-7.0%,-3.7%,?,nt,8.7%,-5.7%
CC(C)(C)OC(=O)NCc1nc(N)n[nH]1,0.6%,-0.8%,-2.7%,-100.0*,1.3%,-0.9%
CC1(C)CC2(CCCN(C(=S)Nc3ccccc3)C2)CCO1 (stereo not given),-6.5%,-0.7%,-2.4%,nt,5.6%,2.9%
COCCOc1cc(Nc2nnc(C(F)(F)F)s2)c(Cl)cc1Cl,9.7%,-4.5%,3.0%,?,5.0%,-3.4%
Cc1cc(-c2ccco2)n2c(nc3ccccc32)c1C#N,-4.6%,-1.1%,?,61.3,-0.1%,-12.7%
SMILES,Tau fluor counter,TR SRC2 fluor cs,Tau fibril ThT,PNC assembly inh,Tau FP inhib,TRb SRC2 PPI
Cc1nn(CCC(=O)NNC(=S)NCC(C)C)c(C)c1Br,-6.6%,-0.2%,-3.6%,-111.7*,0.5%,-1.5%
O=C(NCCCN1CCOCC1)c1ccc(CS(=O)(=O)c2c(Cl)cccc2Cl)o1,5.3%,2.6%,0.9%,-3.9,-3.9%,-14.2%
COc1cc(NC(=O)c2cc(S(=O)(=O)N3CCc4ccccc43)cn2C)cc(OC)c1OC,?,-0.2%,-3.9%,nt,13.7%,-6.9%
CC1=CC(c2ccccc2)n2nc(N3C(=O)c4ccccc4C3=O)nc2N1 (stereo not given),3.2%,-1.4%,3.2%,-4.9,1.5%,-0.6%
CC(=O)C1(O)Cc2c(O)c3c(c(O)c2C(OC2CC(N)C(O)C(C)O2)C1)C(=O)c1c(O)cccc1C3=O (stereo not given),nt,44.7µM*[fluorescent],nt,nt,nt,25.1µM*
Cc1cccc(OCC(=O)NCC(=O)n2nc(C)cc2C)c1,-0.6%,1.1%,2.6%,?,-1.0%,-8.2%
COc1ccc(OC)c(NS(=O)(=O)c2ccc(-n3cccn3)cc2)c1,-8.7%,-1.5%,5.6%,nt,3.8%,4.5%
CCCCN(C(=O)Nc1ccc(Cl)cc1)C1CCN(C(C)=O)CC1,0.4%,-2.1%,7.7%,-94.7*,-9.2%,-4.8%
CN1CCN(C2=C(NS(=O)(=O)c3cccs3)C(=O)c3ccccc3C2=O)CC1,-9.7%,-2.6%,?,nt,-18.7%,1.0%
O=C1C2C(C(=O)N1/N=C/c1cc(Br)cc([N+](=O)[O-])c1O)C1C=CC2C12CC2 (stereo not given),-18.0%,-0.8%,7.94µM*,-25.3,-1.2%,7.8%
CCN(CC)c1cc(C)c2cc(NC(=O)c3cccc(F)c3)ccc2n1,31.6µM*[quencher],0.2%,?,nt,16.1%,-1.7%
CCOc1ccc(N2C(=O)C(Cl)=C(Nc3ccccc3O)C2=O)cc1,?,0.0%,10µM*,-16.9,?,-19.2%
CCOc1ccccc1NC(=O)c1sc2nc(-c3ccc(OC)cc3)ccc2c1N,3.55µM*[quencher],-2.9%,?,nt,12.8%,6.0%
O=C(OCn1ncc(Br)c(Br)c1=O)c1ccc(F)cc1,-5.7%,-2.1%,?,-10.3,?,-6.3%
COc1ccc2c(c1)-c1nc(/N=C/c3ccc(O)cc3)sc1CC2,?,-6.0%,28.2µM*,34.9,?,0.0%
COc1cc(C)nc(N2CCCC(C(=O)Nc3cccc(Cl)c3C)C2)n1 (stereo not given),-1.7%,1.1%,?,-124.4*,0.4%,-6.4%
O=C(COc1ccc2c(c1)CCC2)N1CCc2ccccc21,-5.8%,1.1%,?,-80.6*,2.2%,1.1%
COc1ccc(/C=C/C(=O)c2ccc(C)s2)cc1,-21.4%,-3.6%,?,nt,-1.2%,-4.5%
O=C(Nc1cccc(Cl)c1N1CCCC1)c1cccc(-c2cc3ccccc3oc2=O)c1,-9.1%,0.2%,-5.3%,18.1,-8.6%,0.1%
